Percent Effect data for ten compounds are collected here from ChEMBL document CHEMBL3988442, “University of Dundee, Small-Polar-MMV Screening Library” (2021).

For some assays here: Potency and affinity values are given separately.

What all share (set-up): scale not given: direction of the effect not stated beside the values
The target of assay [1] is Protein translocase subunit SecA (Escherichia coli (strain K12)) (UniProt P10408). Nature of the assay: Assay to Identify E. coli SecA ATPase Inhibitors. The note with it: 30 µM. The class given is functional.
Sequence of Protein translocase subunit SecA (Escherichia coli (strain K12)) (P10408 whole entry): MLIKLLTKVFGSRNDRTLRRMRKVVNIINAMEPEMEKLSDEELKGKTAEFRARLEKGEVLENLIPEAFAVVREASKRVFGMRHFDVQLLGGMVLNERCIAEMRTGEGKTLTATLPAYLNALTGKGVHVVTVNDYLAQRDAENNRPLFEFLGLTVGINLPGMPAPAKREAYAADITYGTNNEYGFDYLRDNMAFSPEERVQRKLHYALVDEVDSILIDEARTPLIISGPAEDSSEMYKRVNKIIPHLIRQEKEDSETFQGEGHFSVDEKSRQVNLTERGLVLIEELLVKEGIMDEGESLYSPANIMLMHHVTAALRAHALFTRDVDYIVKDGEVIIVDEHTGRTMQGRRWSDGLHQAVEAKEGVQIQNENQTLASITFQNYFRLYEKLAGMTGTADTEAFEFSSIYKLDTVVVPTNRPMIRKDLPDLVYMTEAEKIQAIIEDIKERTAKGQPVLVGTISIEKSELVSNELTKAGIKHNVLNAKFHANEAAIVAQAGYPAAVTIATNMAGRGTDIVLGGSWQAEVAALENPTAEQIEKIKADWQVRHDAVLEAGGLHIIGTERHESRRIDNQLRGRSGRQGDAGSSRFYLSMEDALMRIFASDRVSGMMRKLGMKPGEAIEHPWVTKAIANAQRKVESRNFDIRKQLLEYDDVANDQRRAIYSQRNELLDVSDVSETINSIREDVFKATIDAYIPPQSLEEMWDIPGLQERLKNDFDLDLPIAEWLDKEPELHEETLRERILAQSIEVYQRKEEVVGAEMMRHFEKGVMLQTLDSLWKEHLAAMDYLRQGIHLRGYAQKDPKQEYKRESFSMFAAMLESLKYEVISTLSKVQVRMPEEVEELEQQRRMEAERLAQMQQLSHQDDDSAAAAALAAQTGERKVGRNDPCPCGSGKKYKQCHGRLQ
For assay [2], the target named is T1, Ubiquitin-activating enzyme e1, putative (Leishmania donovani (strain BPK282A1)) (UniProt E9BSI1).
T1 sequence (whole entry): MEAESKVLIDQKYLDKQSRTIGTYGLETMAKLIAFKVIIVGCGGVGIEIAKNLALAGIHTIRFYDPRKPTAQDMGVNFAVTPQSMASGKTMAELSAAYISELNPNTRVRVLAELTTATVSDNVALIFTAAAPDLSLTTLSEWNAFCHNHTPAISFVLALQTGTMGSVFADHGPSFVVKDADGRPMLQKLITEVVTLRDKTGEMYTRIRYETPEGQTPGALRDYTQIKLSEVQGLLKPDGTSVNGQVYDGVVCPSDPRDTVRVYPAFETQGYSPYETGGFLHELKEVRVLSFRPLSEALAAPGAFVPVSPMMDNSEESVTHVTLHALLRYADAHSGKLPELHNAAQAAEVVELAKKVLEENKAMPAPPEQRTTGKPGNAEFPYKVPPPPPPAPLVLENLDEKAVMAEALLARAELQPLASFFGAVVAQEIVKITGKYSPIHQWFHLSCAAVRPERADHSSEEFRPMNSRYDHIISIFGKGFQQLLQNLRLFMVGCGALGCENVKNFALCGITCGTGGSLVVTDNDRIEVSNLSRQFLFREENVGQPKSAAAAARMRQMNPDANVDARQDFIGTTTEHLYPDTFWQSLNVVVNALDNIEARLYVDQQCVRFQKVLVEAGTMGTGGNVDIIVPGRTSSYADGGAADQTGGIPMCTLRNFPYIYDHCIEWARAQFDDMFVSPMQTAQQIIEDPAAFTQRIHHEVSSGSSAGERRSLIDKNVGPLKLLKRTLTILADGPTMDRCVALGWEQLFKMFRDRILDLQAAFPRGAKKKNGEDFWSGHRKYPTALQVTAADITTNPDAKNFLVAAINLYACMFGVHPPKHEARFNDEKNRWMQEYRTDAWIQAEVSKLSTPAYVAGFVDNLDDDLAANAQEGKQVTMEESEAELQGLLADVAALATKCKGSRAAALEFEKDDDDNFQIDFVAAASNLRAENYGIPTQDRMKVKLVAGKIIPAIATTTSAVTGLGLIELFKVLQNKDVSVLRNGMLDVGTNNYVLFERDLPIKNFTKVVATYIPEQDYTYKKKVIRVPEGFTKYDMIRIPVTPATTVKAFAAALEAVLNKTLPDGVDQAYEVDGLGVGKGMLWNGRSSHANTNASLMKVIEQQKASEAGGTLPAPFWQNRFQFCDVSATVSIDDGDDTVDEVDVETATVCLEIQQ
Description: Leishmania donovani Ubiquitin Activating Enzyme (LdE1). Conditions: 30 µM. The class given is functional.

In assay [3] the target is AMP-activated protein kinase, AMPK (Homo sapiens) (UniProt P54646+O43741+P54619+Q9UGJ0+Q9Y478+Q13131+Q9UGI9). Nature of the assay: AMP-dependent Kinase enzyme assay. An in vitro enzyme assay that detects ADP turnover that is directly proportional to AMPK activity. This uses naive AMPK that is activated during the assay with MK-8722. Type of assay: functional. The note with it: 30 µM.

Assay [4] has as its target Sialic acid-binding Ig-like lectin 9 (Homo sapiens) (UniProt Q9Y336). Nature of the assay: Hs-Siglec9 ALPHAscreen SOP 20170721. The note with it: 10 µM. On the technique in general: Bead proximity is the source of the signal in Alpha formats.
The next assay deals with Trypanosoma cruzi. Description: Trypanosoma cruzi phosphomannomutase and mannose-1-phosphate guanylyltransferase assay. The class given is functional. Conditions: 10 µM.
Assay [5] addresses T2, Arginase-2, mitochondrial (Homo sapiens) (UniProt P78540).
T2 sequence (whole entry): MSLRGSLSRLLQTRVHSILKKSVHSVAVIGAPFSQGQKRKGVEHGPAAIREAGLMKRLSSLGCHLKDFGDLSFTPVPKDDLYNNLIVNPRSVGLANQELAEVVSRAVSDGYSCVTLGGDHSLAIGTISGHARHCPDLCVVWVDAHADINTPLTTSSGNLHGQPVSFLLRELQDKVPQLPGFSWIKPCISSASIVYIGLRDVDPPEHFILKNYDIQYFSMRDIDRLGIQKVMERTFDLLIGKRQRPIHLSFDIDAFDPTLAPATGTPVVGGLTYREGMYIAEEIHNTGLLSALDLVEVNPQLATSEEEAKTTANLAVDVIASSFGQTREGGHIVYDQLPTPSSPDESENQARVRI
Nature of the assay: in vitro enzyme assay to detect the production of urea directly proportional to the activity of Arginase II. Further: in the data most compounds retested in dose-response had high values. The class given is functional. The note with it: 33.3 µM.

Assay [6] has as its target T3, Proteasome subunit beta (Trypanosoma cruzi) (UniProt O96673).
T3 sequence (whole entry): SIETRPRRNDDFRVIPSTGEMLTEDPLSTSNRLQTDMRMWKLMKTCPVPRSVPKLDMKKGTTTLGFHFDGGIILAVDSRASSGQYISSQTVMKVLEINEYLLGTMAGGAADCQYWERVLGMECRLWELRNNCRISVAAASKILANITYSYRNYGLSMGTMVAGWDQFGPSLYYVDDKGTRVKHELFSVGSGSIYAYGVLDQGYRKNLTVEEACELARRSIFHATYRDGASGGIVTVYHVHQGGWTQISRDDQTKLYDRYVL
Description: Trypanosoma cruzi proteasome chymotrypsin-like activity (TcProtChymo) assay. Further: in the data most compounds retested in dose-response had high values. Type of assay: functional. Conditions: 9.37 µM.

The species named for another assay is Homo sapiens. Nature of the assay: To identify inhibition of the IFN signalling (Jak-Stat) pathway via expression of an eGFP reporter gene under the control of an IFN-stimulated response element (ISRE) containing MxA promoter. Conditions: 30 µM. The class given is functional. A general note: A reporter such as luciferase makes a cellular process visible.
Assay [7] addresses T4, Tyrosyl-tRNA synthetase, putative (Trypanosoma cruzi (strain CL Brener)) (UniProt Q4DSP6).
T4 sequence (whole entry): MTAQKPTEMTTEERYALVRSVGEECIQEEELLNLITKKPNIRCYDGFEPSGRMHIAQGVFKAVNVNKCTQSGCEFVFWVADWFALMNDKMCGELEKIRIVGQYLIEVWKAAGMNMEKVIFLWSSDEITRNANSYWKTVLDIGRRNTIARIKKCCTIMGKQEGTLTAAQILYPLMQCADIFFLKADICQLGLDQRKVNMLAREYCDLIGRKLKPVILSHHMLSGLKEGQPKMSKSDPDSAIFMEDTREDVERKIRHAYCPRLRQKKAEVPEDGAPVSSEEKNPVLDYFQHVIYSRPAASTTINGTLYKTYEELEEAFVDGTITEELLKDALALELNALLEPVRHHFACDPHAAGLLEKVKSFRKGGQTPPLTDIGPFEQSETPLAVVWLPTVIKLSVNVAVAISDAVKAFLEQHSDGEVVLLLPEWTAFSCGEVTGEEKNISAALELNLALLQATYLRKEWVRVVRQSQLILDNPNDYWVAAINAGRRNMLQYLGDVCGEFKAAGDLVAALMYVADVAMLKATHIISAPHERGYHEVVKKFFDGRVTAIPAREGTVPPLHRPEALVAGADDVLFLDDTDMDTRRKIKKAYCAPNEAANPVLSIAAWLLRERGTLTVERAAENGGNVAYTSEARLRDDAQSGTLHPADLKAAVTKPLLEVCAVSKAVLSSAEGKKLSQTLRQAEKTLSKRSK
Description: Trypanosoma cruzi tyrosyl tRNA synthetase (TcYRS) _High Tyrosine SOP. Further: in the data most compounds retested in dose-response had high values. The class given is functional. The note with it: 30 µM.

Assay [8] addresses T4, Tyrosyl-tRNA synthetase, putative (Trypanosoma cruzi (strain CL Brener)). Description: Trypanosoma cruzi tyrosyl tRNA synthetase (TcYRS) SOP. The class given is functional. Conditions: 30 µM.
Assay [9] has as its target Chromo domain-containing protein 1 (Saccharomyces cerevisiae (strain ATCC 204508 / S288c) (Baker's yeast)) (UniProt P32657). Description: ScCHD-1 Enzyme Inhibition Assay. Further: in the data most compounds retested in dose-response had high values. The class given is functional. Conditions: 30 µM.

Sequence of Chromo domain-containing protein 1 (Saccharomyces cerevisiae (strain ATCC 204508 / S288c) (Baker's yeast)) (P32657 whole entry, the tested form may be a part): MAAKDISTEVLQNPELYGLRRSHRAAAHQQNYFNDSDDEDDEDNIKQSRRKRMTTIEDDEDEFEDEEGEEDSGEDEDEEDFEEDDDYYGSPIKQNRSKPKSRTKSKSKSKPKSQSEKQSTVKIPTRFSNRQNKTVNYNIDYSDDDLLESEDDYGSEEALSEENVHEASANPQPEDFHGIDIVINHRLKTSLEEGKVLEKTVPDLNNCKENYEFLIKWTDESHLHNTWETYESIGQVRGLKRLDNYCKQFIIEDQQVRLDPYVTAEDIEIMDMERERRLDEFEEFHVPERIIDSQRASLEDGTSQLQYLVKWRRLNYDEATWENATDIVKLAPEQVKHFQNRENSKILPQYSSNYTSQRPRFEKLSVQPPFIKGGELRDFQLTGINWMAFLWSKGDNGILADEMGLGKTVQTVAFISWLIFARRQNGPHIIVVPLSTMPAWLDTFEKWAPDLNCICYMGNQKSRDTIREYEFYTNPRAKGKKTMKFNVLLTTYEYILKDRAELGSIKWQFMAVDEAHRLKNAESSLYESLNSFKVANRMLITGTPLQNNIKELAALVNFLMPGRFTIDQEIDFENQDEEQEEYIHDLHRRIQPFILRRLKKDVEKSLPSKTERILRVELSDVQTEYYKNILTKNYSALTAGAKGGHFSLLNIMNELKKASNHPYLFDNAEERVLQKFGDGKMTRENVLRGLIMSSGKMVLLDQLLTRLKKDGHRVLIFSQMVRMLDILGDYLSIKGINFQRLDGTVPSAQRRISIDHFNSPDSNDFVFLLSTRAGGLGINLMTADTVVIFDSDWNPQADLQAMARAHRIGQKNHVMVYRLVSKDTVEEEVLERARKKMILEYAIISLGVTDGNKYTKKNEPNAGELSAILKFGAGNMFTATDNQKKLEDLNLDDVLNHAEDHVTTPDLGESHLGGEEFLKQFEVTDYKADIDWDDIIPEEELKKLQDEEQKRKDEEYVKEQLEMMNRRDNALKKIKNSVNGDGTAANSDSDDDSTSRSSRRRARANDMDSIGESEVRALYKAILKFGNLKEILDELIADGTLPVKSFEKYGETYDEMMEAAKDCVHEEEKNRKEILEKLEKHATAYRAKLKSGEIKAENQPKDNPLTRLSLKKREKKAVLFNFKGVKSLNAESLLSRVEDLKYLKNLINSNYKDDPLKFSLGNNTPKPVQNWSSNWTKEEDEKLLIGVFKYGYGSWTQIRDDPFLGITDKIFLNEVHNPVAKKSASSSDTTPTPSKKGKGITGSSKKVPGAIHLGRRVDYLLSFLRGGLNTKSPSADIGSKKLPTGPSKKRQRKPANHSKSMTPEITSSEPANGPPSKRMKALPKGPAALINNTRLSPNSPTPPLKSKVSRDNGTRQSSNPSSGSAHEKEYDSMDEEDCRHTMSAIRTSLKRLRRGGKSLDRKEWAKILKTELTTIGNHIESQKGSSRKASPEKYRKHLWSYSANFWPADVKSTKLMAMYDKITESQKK
Sequence of Sialic acid-binding Ig-like lectin 9 (Homo sapiens) (Q9Y336 whole entry): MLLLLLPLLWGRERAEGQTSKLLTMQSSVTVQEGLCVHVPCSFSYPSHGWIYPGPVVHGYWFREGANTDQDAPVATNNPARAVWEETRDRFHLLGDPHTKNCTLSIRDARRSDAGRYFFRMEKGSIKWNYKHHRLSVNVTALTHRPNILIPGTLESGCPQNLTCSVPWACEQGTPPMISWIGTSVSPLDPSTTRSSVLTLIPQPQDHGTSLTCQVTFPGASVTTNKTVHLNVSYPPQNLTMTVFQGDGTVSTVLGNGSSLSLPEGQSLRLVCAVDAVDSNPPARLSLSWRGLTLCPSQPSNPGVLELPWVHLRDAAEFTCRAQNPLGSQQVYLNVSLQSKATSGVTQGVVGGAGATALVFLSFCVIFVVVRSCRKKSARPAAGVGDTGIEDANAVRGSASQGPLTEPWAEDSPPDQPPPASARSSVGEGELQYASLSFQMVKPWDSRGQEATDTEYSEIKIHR

In the case of `CCc1nc(CN2CCN(C(=O)CCc3ccccc3)CC2)cs1`, the Percent Effect in [1] is -6.36%; in assay [2] it was 19%; in assay [3], -2.93%; in assay [4], 5.39%; with Trypanosoma cruzi it was -1.95%; in assay [5], 2.8%. In addition, the Percent Effect in assay [6] was 16.5%; in the assay listed under Homo sapiens, 3.67%; in assay [7], -1.04%; in assay [8], 17.7%; in [9] it was -23.8%.
For `CCN1CCC2(CC1)CC(NC(=O)N(C)C)c1cc(C)ccc12` (stereo not given), the Percent Effect in assay [1] is -2.37%; in [2], 16%; in assay [3] it was 4.2%; in assay [4], 0.476%; with Trypanosoma cruzi, 3.28%; in assay [5], -52.9%. The Percent Effect in assay [6] was 14.4%; in the assay listed under Homo sapiens, -15.2%; in assay [7], 8.33%; in assay [8], -50%; in assay [9], -7.48%.
On to `COc1cccc(C2CC(=O)Nc3nc(N)sc32)c1OC` (stereo not given), for which the Percent Effect is 70.6% in assay [1]; 26.3% in assay [2]; -56.4% in assay [3]; -2.19% in assay [4]; 7.3% with Trypanosoma cruzi; 21.3% in assay [5]. Further, the Percent Effect in assay [6] is 10.3%; in the assay listed under Homo sapiens it was -3.92%; in assay [7] it was -4.25%; in assay [8] it was -36.4%; in [9], -8.65%.
Take `CCc1nc(CN2CCCN(C(=O)C(C)n3cncn3)CC2)cs1` (stereo not given): the Percent Effect is -4.01% in [1]; 2.6% in assay [2]; -3.41% in [3]; 4.94% in [4]; -6.93% with Trypanosoma cruzi; 6.05% in [5]. For the same compound, the Percent Effect in assay [6] is 4.05%; in the assay filed under Homo sapiens, 19.8%; in [7], 4.85%; in [8], 2.44%; in assay [9] it was -3.41%.
With `Cc1ncc2c(n1)CN(Cc1nnc(-c3occc3C)o1)CC2`, the Percent Effect in assay [1] is -2.4%; in [2] it was 18.9%; in assay [3] it was -24.9%; in [4], 14.5%; in the assay with Trypanosoma cruzi, 6.04%; in assay [5], 2.03%. In addition, the Percent Effect in assay [6] was 6.82%; in the assay listed under Homo sapiens, -0.684%; in assay [7], 22.8%; in assay [8] it was 30.5%; in assay [9], -8.36%.
In the case of `CC(=O)N1CCCC1c1ccc(C(=O)N2CCOCC2)s1` (stereo not given), the Percent Effect is -6.72% in [1]; -2.7% in assay [2]; 2.48% in assay [3]; -7.62% in assay [4]; -4.2% with Trypanosoma cruzi; -2.23% in [5]. Also, the Percent Effect was -0.601% in assay [6]; 26.2% in the assay listed under Homo sapiens; -2.15% in assay [7]; -3.7% in assay [8]; 4.51% in assay [9].
On to `Cc1nn(C)c2c(NCc3cccnc3)nc(C3CC3)nc12`, for which the Percent Effect in assay [1] is -3.37%; in assay [2] it was 15.6%; in [3], 11.8%; in [4] it was 13.7%; with Trypanosoma cruzi it was 5.61%; in assay [5], 24.8%. Moreover, the Percent Effect in assay [6] was found to be 12.8%; in the assay listed under Homo sapiens, 12.8%; in assay [7], 1.07%; in [8], 13.6%; in assay [9], 0.869%.
`CCc1nc(C2CCCN(C(=O)CN(C)S(C)(=O)=O)C2)no1` (stereo not given): the Percent Effect in assay [1] is -5.19%; in assay [2], 18.2%; in [3], -2.51%; in [4] it was -7.32%; in the assay with Trypanosoma cruzi it was 6.95%; in assay [5], -2.32%. Moreover, the Percent Effect in [6] is 9.3%; in the assay listed under Homo sapiens, 0.959%; in assay [7], 6.67%; in assay [8], 21.2%; in [9], -25.7%.
For the compound `CCn1cc(CNC2CC(=O)N(CCc3cccc(Cl)c3)C2)cn1` (stereo not given), the Percent Effect in assay [1] was -5.27%; in [2] it was 8.22%; in [3], 1.5%; in assay [4], 35.6%; in the assay on Trypanosoma cruzi it was 0.397%; in assay [5], -3.99%. For the same compound, the Percent Effect in assay [6] was 8.65%; in the assay filed under Homo sapiens it was 2.71%; in [7] it was 2.08%; in assay [8] it was 8.64%; in assay [9], -4.3%.
Take `CCS(=O)(=O)NCCNC(=O)c1cc(Cl)c2c(c1)OCCCO2`: the Percent Effect is -1.06% in assay [1]; 8.11% in [2]; -7.22% in assay [3]; 31.3% in assay [4]; 1.47% in the assay with Trypanosoma cruzi; 5.21% in assay [5]. Moreover, the Percent Effect in assay [6] was 8.33%; in the assay listed under Homo sapiens it was 12.9%; in assay [7], 2.15%; in assay [8] it was 16.1%; in [9] it was -5.31%.
